Measured values taken from the OligoGym collection.

molecular target: SLC25A25; assay: pooled miR-30 sensor sort-seq; sequence = guide strand; settings: shRNA
Also: reference of the scale not given here.

Sequence	sensor-assay potency score (higher = more potent)
TAGTCTCTCCACTCGTTCCAGT	-0.705
TGCATGAGCACCTTGAGCCTGT	-0.00686
TTGAGCGTCTCGTAGACTGCAA	0.033
TTCCAGTCGATGGTCATCGTGC	-0.398
AAATTCTTCAAAGTCTAGCTGC	0.318
TCCACTGTGAACTCATCCGGGA	-0.99
TTAAATGACAACTTCTAACGTC	0.538
TAGACTGCAAGGTCGATGCCGG	-0.614
TTCTCGTAGACCACGTAGCTGA	-0.478
TATCTTGACTCCCAAGTCCCGC	-1.03

molecular target: SLC25A30; assay: as above; settings: shRNA

Sequence	sensor-assay potency score (higher = more potent)
TAGAGTTTCATCTTCTGGGCGT	0.316
TTGCTTTGCGCTTGCATCCGAA	-1.2
TTATAGAGAGCAAAAAACCCTT	-0.63
TTATCGGTAGAGTTTCATCTTC	-0.374
TTCAATGAATAGTCGCTTCAAG	-0.455
TAAATGTTCATGAAGTTGCCTA	-0.274
TAAGTGCCTATCTTGATGGTGC	0.212
TATCGGTAGAGTTTCATCTTCT	0.16
TGTCTGTAACAAGCAATCCAGG	-1.42
TATCATTCCTCCTTGAATGGTG	-0.0231
TGTAGCCAGAACATCTGCCATC	-1.32

molecular target: SLC25A38; assay: as above; settings: shRNA

Sequence	sensor-assay potency score (higher = more potent)
TTGAAAATAAGTGTCACTGCTT	0.827
TATATTTTTGGTCTGGTTGTAA	0.16
TATGAGTTTTGATAACATCCGC	-0.0581
TTGATGACTCCTCTTTTGGAGA	-1.04
TAACATAAGCGTTTCCACCGTG	0.26
AAGAGTACAGCCAACATCCCAA	-0.0219
TTTGATAACATCCGCAGGTTGA	-0.428
ATAGGTGACATACAGACCCCTG	-0.876
TAGGACTTCATCTTACTGCAGA	-0.516
TATGAATTGATGACTCCTCTTT	0.416
TGAGTTTTGATAACATCCGCAG	-0.615
ATGAGTTTTGATAACATCCGCA	0.0272

molecular target: SLC25A3; assay: as above; settings: shRNA

Sequence	sensor-assay potency score (higher = more potent)
TATGGTATCTGTCTCATCCAGA	0.075
TACAAATGTTACAACCAGCTGC	0.505
TTTTCTTTATTCAACACAGATA	-1.15
TAAATCTGAAACTCTTGCCTTA	0.121
TTGCACAAAAGACTCCAGCTAT	0.0495
TTAAGTGTAACTGAGAATCCGT	0.392
TTGAGGACCAGAGAAGCACTGC	0.0253
